Rpn11 block – inhibitors of human proteasome Rpn11. 0.59% of 360,000 active. inhibition, % at 20 µM. human 26S proteasome, Ub4-pepOG fluorescence polarization; 20S core pre-blocked with epoxomicin. O00487;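 active = inhibition at 20 µM, scaled to each plate's controls, above about 33%, limit read from the data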
Target sequence (O00487 whole entry, looked up): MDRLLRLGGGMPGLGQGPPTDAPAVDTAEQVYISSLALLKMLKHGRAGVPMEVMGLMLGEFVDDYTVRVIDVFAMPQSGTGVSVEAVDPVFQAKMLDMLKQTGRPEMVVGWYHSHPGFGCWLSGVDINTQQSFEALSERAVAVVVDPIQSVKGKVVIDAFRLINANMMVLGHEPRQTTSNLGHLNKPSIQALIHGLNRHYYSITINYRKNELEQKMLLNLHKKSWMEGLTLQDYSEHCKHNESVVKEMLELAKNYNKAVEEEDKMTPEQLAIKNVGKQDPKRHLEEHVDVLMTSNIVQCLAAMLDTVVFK
PP5 inh – PP5 (human) phosphatase inhibition; P53041; purified PP5c, OMFP substrate fluorescence; inhibition, % at 6.7 µM; 0.18% of 320,000 active;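 active = inhibition above the campaign's mean inhibition across all tested compounds plus 3 SD, cut at about 9.5% in these data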;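 note: 0% = DMSO only and 100% = 100 µM cantharidin control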
NadD block – NadD (S. aureus) enzyme inhibition; purified NadD enzyme, colorimetric absorbance read-out; inhibition, % at 20 µM; 0.78% of 360,000 active; AID 602399; in the data active = inhibition above about 26%
PREPL inh – inhibits the human prolyl oligopeptidase-like enzyme. 0.68% of 320,000 active. recombinant PREPL, fluorescence polarization activity-based probe. Q4J6C6. inhibition, % at 5.96 µM; in the data active = inhibition above about 43%;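 note: 0% = enzyme with DMSO and 100% = wells lacking enzyme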
PP1 counter – PP1-alpha (human) inhibition in PP5 counter-screen; 0.9% of 320,000 active; purified PP1alpha, OMFP fluorescence; P62136; inhibition, % at 6.7 µM;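 active = inhibition above the mean inhibition of all tested compounds plus 3 SD, computed separately for each screening campaign, cut at about 15% in these data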
PP1 confirm – human PP1 phosphatase inhibition, confirmation; 52% of 1,900 active; shares compounds with PP1 counter; inhibition, % at 6.7 µM; purified PP1alpha, OMFP substrate fluorescence;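 active = mean PP1 inhibition above a set limit taken from the earlier primary screen, cut at about 15% in these data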
PP5 inh counter – counter-screen for PP1 inhibitors: human PP5 phosphatase inhibition | shares compounds with PP1 counter | purified PP5c, OMFP fluorescence | inhibition, % at 6.7 µM | 4% of 1,900 active;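 active = mean PP5 inhibition over triplicate wells above about 9.5% taken from the earlier PP1 screen, limit read from the data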
The depositor's hits bear a star; x = no result shown. Most compounds without a hit are left out; they make up all but 2.4% or so of the library.

SMILES | Rpn11 block | PP5 inh | NadD block | PREPL inh | PP1 counter | PP1 confirm | PP5 inh counter
O=C(O)c1cc(-c2ccc(Cl)cc2)n(-c2cccc(Cl)c2)n1 | -13.3 | 0.8 | 2.7 | 14.8 | 50.3* | 48.7* | 1.1
Cc1ccc(CN2CCC2(C)C(=O)NC(C)C)cc1 (centres undefined) | -4.5 | x | -2.5 | x | x | x | x
Cc1ccccc1Nc1nc(NCc2ccco2)c2ccccc2n1 | -1.1 | 3.7 | -9.4 | -26.3 | 24.6* | -2.3 | -0.1
COc1ccc(C(=O)Cn2c(C(C)=O)nc3ccccc32)cc1 | 6.7 | x | 3.3 | x | x | x | x
O=C1NN=C2CCCCCCCCCCC12 (centres undefined) | -7.9 | x | -0.9 | x | x | x | x
COC(=O)c1c(NC(=O)c2cccc(S(=O)(=O)N3CCN(C)CC3)c2)sc(C)c1C | -0.9 | 1.7 | -13.3 | 6.1 | -1.7 | x | x
O=C(c1cc(-c2ccco2)on1)N1CCN(C(c2ccccc2)c2ccccc2)CC1 | 35.9 | 2.7 | 17.7 | 11.6 | 19.4* | 6.9 | -1.1
Cc1ccc(S(=O)(=O)N2CCCCC2)cc1C(=O)NCCCN1CCOCC1 | -23.1 | 2.1 | 2.6 | -0.8 | -4.3 | x | x
O=C(Nc1nnc(-c2ccc3c(c2)CCCC3)o1)C1COc2ccccc2O1 (centres undefined) | 16.5 | 0.6 | 22.4 | 18.4 | 37.8* | 37.3* | 1.0
Cc1noc(C)c1-c1ccc(C(=O)NCc2cccc(Cl)c2)c2occc12 | 3.6 | x | -2.8 | x | x | x | x
N#Cc1c(-c2ccco2)cc(-c2ccccn2)nc1N | 12.4 | 1.6 | 13.4 | 29.8 | 26.7* | 7.1 | -0.1
COc1ccccc1C(=O)NC(=O)COC(=O)CNC(=O)c1ccc(Cl)c([N+](=O)[O-])c1 | 3.4 | 0.0 | -4.5 | 2.7 | 27.3* | -3.3 | -2.5
Cc1ccc(CNC(=O)c2ccc(N3CCC4(CC3)CC(c3ccccc3)=NO4)c(NC(=O)c3cccc(C)c3)c2)cc1 | -3.0 | 2.1 | 7.6 | 5.3 | -0.1 | x | x
Cc1cccc(NC(=O)CN2C(=O)N/C(=C\c3ccc(N4CCOCC4)cc3)C2=O)c1 | 2.8 | 0.0 | 11.8 | 6.2 | 19.8* | 25.4* | -3.7
O=C(Nc1nnc(C2=COCCO2)o1)c1ccc(Cc2ccccc2)cc1 | -6.0 | 0.1 | 25.4 | 6.1 | 21.8* | 19.9* | -0.6
CC(=O)Nc1ccc(OC(=O)c2ccco2)cc1 | 2.7 | 1.9 | 8.1 | 6.1 | 19.5* | -4.9 | -5.5
O=C(/C=C/[C@H]1O[C@@H](n2ccc(=O)[nH]c2=O)[C@H](O)[C@@H]1O)NCc1cccs1 | -3.3 | x | 0.9 | x | x | x | x
COC(=O)c1ccc(COC(=O)CNC(=O)c2ccc(C)s2)cc1 | 0.1 | 1.0 | -3.9 | 7.9 | -2.7 | x | x
COc1c(N2CCN(C(=S)NC3CC4CCC3C4)C(C)C2)c(F)cc2c(=O)c(C(=O)O)cn(C3CC3)c12 (centres undefined) | 18.8 | -1.0 | 5.9 | 11.7 | 21.4* | 38.0* | -5.2
CC(=O)c1ccc(NC(=O)C2C3CCC(C3)C2C(=O)O)cc1 (centres undefined) | 2.1 | -1.5 | -2.0 | 1.1 | -5.2 | x | x
CCOC(=O)C1CCN(C(=O)c2ccccc2)c2scc(-c3ccccc3)c2C1=O (centres undefined) | 4.3 | x | -9.6 | x | x | x | x
COc1ccc(N(C(=O)c2snc(C(N)=O)c2N)C(C(=O)NC2CCCC2)c2cccs2)cc1OC (centres undefined) | -3.8 | 2.1 | -6.3 | -0.9 | 17.8* | 29.4* | 0.7
CC(C)C[C@H](NC(=O)c1nc[nH]c1C(=O)NC(c1ccccc1)c1ccccc1)C(=O)OCc1ccccc1 | 4.5 | 1.8 | 1.1 | 10.5 | 19.0* | 11.0 | 3.2
CN(C(=O)CN1C(=O)S/C(=C\c2ccccc2)C1=O)C1CCS(=O)(=O)C1 (centres undefined) | -5.8 | 3.4 | -2.3 | 13.7 | 2.5 | x | x
CCOC(=O)c1ccc(/[N+]([O-])=C/c2ccccc2)cc1 | -16.0 | -2.9 | 1.7 | 5.8 | -2.9 | x | x
COc1ccc(-n2c(COc3ccc(Cl)cc3)nnc2SCc2ccc(C#N)cc2)cc1 | -3.5 | 5.2 | 9.1 | -32.8 | 19.8* | 5.2 | 5.9
O=C(OCc1ccccc1)c1c(-c2ccccc2)oc2c1C(OCCO)CCC2 (centres undefined) | x | x | -8.1 | x | x | x | x
O=c1cc(-c2ccco2)nc(SCc2cccc(Cl)c2)[nH]1 | 2.6 | 1.8 | 12.9 | 9.5 | 17.8* | 12.4 | 0.6
O=C1C=C(O)c2c(O)cc(O)c(O)c2C1=O | -188.7 | 4.5 | 11.7 | 30.4 | 57.0* | 36.9* | -6.7

Bioassay records: PubChem, several laboratories
